This is part of a sample that, as a whole, favours compounds with a hit. Of some 83,000 tested, about 20% had one in any assay.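 Step 1: grow cells in 96-well plates. Step 2: add test compound at a single concentration. Step 3: incubate 48 h. Step 4: record percent growth.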 A number with no mark means an inactive call. Calls of active or inactive are those of the source. How the source made its calls: active means growth percent below 10; inactive means the rest.

What all share (experiment): NCI-60 one-dose screen, 48 h (100 = growth as untreated, 0 = no growth, -100 = all killed)
Holding throughout (settings): 10 µM unless noted

Assay [1] deals with RPMI-8226 leukemia.
In assay [2] the test system is OVCAR-8 ovarian.
The subject of assay [3] is OVCAR-5 ovarian.
In assay [4] the test system is OVCAR-4 ovarian.
Assay [5] has as its system SK-OV-3 ovarian.
Assay [6] concerns IGROV1 ovarian.
The test system of assay [7] is OVCAR-3 ovarian.
In assay [8] the test system is HS 578T breast.
Assay [9] concerns NCI/ADR-RES ovarian.
The subject of assay [10] is T-47D breast.
For assay [11], the system named is BT-549 breast.
Assay [12] concerns MDA-MB-435 melanoma.
For assay [13], the system named is SW-620 colon.
In assay [14] the test system is MCF7 breast.
The test system of assay [15] is HCT-116 colon.
The subject of assay [16] is HCC-2998 colon.
Assay [17] deals with KM12 colon.
For assay [18], the system named is SR leukemia.

For `Cc1ccc(C(CN(C)C)C(=O)c2ccccc2)cc1` (stereo not drawn), the growth in [1] was -41% (active); in [2], 14.5%; in assay [3], 65.9%; in assay [4] it was 33.2%; in assay [5], 97.6%; in assay [6], 88.9%. Also, the growth was -8.33% (active) in assay [7]; 83.5% in [8]; 49.7% in assay [9]; 33% in assay [10]; -4.79% (active) in [11]; 18.2% in assay [12]. Besides, the growth in assay [13] is -53.8% (active); in assay [14] it was -0.801% (active); in [15], -86.4% (active); in [16], 101%; in [17], 33.9%.

For the compound `COc1ccc2c(c1)C1=NN(C(=O)CO)[C@H](c3ccc(OC(F)(F)F)cc3)[C@@H]1CC2`, the growth was 42.9% in [1]; 98% in assay [2]; 108% in assay [3]; 89.5% in assay [4]; 96.3% in assay [5]; 72.3% in assay [6]. In addition, the growth in [7] was 88.6%; in [8] it was 85.7%; in assay [9] it was 85.5%; in assay [10], 82.1%; in [11] it was 127%; in assay [12], 116%. For the same compound, the growth was 109% in assay [13]; 83.2% in [14]; 92.5% in [15]; 91.9% in assay [16]; 102% in assay [17].

`CCOC(=O)Cc1cc(Br)c(OCc2ccccc2)c(Br)c1`: the growth is 84.5% in [18]; 95.5% in [2]; 85% in assay [3]; 94.5% in assay [4]; 109% in assay [5]; 85.6% in [6]. The growth in assay [7] is 113%; in [9], 102%; in assay [11], 98.3%; in assay [12], 96.3%; in [13], 113%; in [14], 107%. Besides, the growth is 93.8% in assay [15], 98.5% in assay [16] and 107% in assay [17].

For `CCCNCCC(C)=O`, the growth in assay [1] was 108%; in assay [2], 106%; in assay [3], 101%; in [4], 107%; in assay [5], 116%; in [6], 118%. The growth is 116% in [7]; 89.9% in assay [8]; 100% in assay [9]; 98.7% in assay [10]; 106% in assay [11]; 94.7% in assay [12]. Further, the growth in assay [13] was 97.6%; in assay [14], 106%; in [15] it was 109%; in [16], 99.6%; in assay [17], 112%.

As to `Nc1cc(C(=O)O)cc(C(=O)O)c1`, the growth in [18] was 75.3%; in assay [2], 99.3%; in [3] it was 105%; in [5], 97%; in [6], 102%; in assay [7], 123%. Also, the growth in assay [8] is 113%; in [9], 112%; in assay [10], 97.1%; in assay [11], 107%; in assay [12] it was 108%; in [13], 110%. The growth was 99.8% in assay [14], 101% in assay [15], 121% in assay [16] and 111% in assay [17].

For the compound `O=C(Nc1cccc(C2=NCCN2)c1)c1ccc(N=Nc2ccc(C(=O)Nc3cccc(C4=NCCN4)c3)cc2)cc1`, the growth in [18] is 87.5%; in assay [2], 37.5%; in assay [3], 76.6%; in [5], 77.3%; in assay [6], 58.8%; in assay [7] it was 77.4%. The growth in assay [8] is 65.2%; in [9] it was 100%; in assay [10], 46.5%; in assay [11] it was 69.1%; in assay [12], 47.9%; in assay [13], 70.7%. Further, the growth in assay [14] was 62.4%; in [15], 53.1%; in assay [16] it was 79.4%; in [17] it was 72.8%.

Turning to `CC(C)[C@@H]1C=C2CC[C@H]3[C@](C)(CN)CCC[C@]3(C)[C@H]2CC1`, the growth in assay [1] is 20.7%; in assay [2], 82.3%; in [3] it was 111%; in [4] it was 77.3%; in [5], 113%; in assay [6], 92.2%. Moreover, the growth in assay [7] was 44.4%; in [8], 74.6%; in assay [9] it was 106%; in assay [10], 53.8%; in [11] it was 90.7%; in assay [12] it was -23% (active). In addition, the growth is -65.8% (active) in assay [13]; -44.3% (active) in assay [14]; 31.3% in assay [15]; -40.1% (active) in assay [16]; 37.8% in assay [17].

For the compound `Cc1ccccc1NC(=O)c1sc2nc3c(cc2c1N)C(=O)CCC3`, the growth in assay [1] is 67.2%; in [2], 78.6%; in [3], 80.8%; in [4] it was 67.6%; in assay [5], 22.1%; in [6], 77%. The growth is 4.33% (active) in assay [7]; 25.8% in assay [8]; 22.6% in assay [9]; 43.9% in assay [10]; 55.6% in assay [11]; -12.9% (active) in assay [12]. For the same compound, the growth was 25.4% in assay [13]; 21.7% in assay [14]; 34.5% in [15]; 67% in [16]; 19.2% in assay [17].

Take `CCOC(=O)c1cc(C(=O)OCC)c(C)nc1C`: the growth was 87.9% in assay [18]; 104% in assay [2]; 99.8% in assay [3]; 114% in assay [5]; 111% in assay [6]; 114% in [7]. In addition, the growth in assay [8] was 126%; in assay [9], 110%; in assay [10] it was 102%; in assay [11] it was 115%; in [12] it was 105%; in [13], 110%. In addition, the growth was 90.9% in [14], 105% in assay [15], 103% in assay [16] and 111% in assay [17].

For the origin of these results see PubChem BioAssay (NCI).
